Results published in the supplement of paper PMC6555819.

These sequences were tested on RARb homodimer (NR concentration 270 nM) (assay: PBM binding z-score (relative to random genomic background probes); higher = stronger binding; sequences stand for … in GC…GCGATTGACAGCGTAGAATGAAGG).
Method in brief: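 The probes on custom Agilent 4×180K protein-binding microarrays were double-stranded, with 34-nt variable regions bearing direct-repeat seeds, single-nucleotide variants, half-site ablations and random human genomic background sequences. Incubation lasted 1 h with ligand-free nuclear receptor dimers in PBS pH 7.4, 2% milk, 0.02% Triton X-100, 1 mM DTT, 0.2 mg/mL BSA and 0.4 mg/ml salmon testes DNA. Antibodies against each partner (one per run) detected bound dimers, and fluorescence scans were regression-normalized. Binding z-scores take the random background probes as reference.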
TATACAGGGTCAAAGGCCAGTGTACGAATGTCGA was tested, and the PBM binding z-score was 3.45. In the case of AGAACGAGGGCACTCTGAGTTGATAGCAGAGTAG, the PBM binding z-score was 0.374. With CCTAGTTGGTCAGGCGGTCACACACCGGATATGA the PBM binding z-score was 2.12. Work on CCTCGGAGGACAACAGGAGGTCAGAGCAGCCAGA yielded a PBM binding z-score of 3.68. Work on GCAGACAGGTGAAACGTAGGTAACTCAGGGTGGC yielded a PBM binding z-score of 0.622. With GATACAGGGTCAGTTAGAGGCCAGAGTATGGAAA the PBM binding z-score was 3.21. With CGAACTAGGTCATCCAGGGCAGTGAATACATTGA the PBM binding z-score was 3.48. In the case of TCTCGGAGGACACTAAGGTCAGAGCTTTCCAGAG, the PBM binding z-score was 3.82. CAAACTAGGTCAAGAGGGCAAAGTCCGCTTCCCG showed a PBM binding z-score of 4.13. GCATATAGGTAATACAAGGAGAAAGTCCGATTGT gave a PBM binding z-score of -0.449. TCTTGTAGATCATCAGGTTAAGAAAGCTGGCCAA was tested, and the PBM binding z-score was 0.398. CTCGAAATGTCGGTTGAGGTGAGTATACGGATAA gave a PBM binding z-score of 0.344. Sequence AGAATGAGGTGACCAAAGATCAGGGAAACGCTTG has a PBM binding z-score of 0.672. In the case of TCATACAGGTGAAGGTAACTCAGGTACGCAGTCG, the PBM binding z-score was 0.9. Work on ACAAACAGGTGATGAAGGTAACTCAGGCTATCAT yielded a PBM binding z-score of 0.731. With ATACCAAGGTGATCGTGAGGTCGTTCATACTAAC the PBM binding z-score was 1.73. ATCGCAAGGTCGAAGGTGAGTATACCCACCCGAA gave a PBM binding z-score of 1.17. In the case of CATACAGGGTCAGCTAGGCTAGAGTAGGGACGGC, the PBM binding z-score was 3.04. Work on CCGAGTTGGTCAGGAGGTCACACACCGGATATGA yielded a PBM binding z-score of 4.31. CCGACTGGGGTAAAGGTTACCATACTCAGTACGA gave a PBM binding z-score of 1.83. In the case of TCTTGTAGCTCAAGCAGGTTAAGAAAGCCTGAGT, the PBM binding z-score was -0.116. Sequence CAAACTAGGTCAAAGGTCGAAGTCGAGCCAACCA has a PBM binding z-score of 3.9.
